Data reported in PubChem BioAssay (NCATS).
Inconclusive results are not listed. A number with no mark means an inactive call. The call rests on the fitted dose curve; in most records, active means well fitted cell-killing curve with a large enough effect; inconclusive means small, poorly fitted or top-dose-only effect, or effect the other way; inactive means flat fitted curve, though single readings scatter.

tested on: SKOV3; test: Primary qHTS to identify gynecologic anti-cancer compounds using libraries of approved drugs and bioactive compounds (AID 1345084); conditions: Gynecologic cancer cell panel viability, ATPlite luminescence, 48 h; series mostly up to 57.5 µM; activity change, negative = cytotoxicity: at the top concentration; further: nearly all actives have a fitted effect of over 55% in size
Method in brief: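 Luminescence from the ATPlite ATP-monitoring reagent indicates viable cell number; lower signal means cytotoxicity. Cells received compound 16 h after seeding and were exposed for 48 h across five concentrations.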
On the % scale 0 is the no-effect control and ±100 the full control effect.

Structure (SMILES) | activity change, negative = cytotoxicity
FC(F)(F)c1ccccc1-c1cc(C(F)(F)F)c2nc(C3=NOC4(CCCCC4)C3)[nH]c2c1 | -1.3%
Cc1cc(OCCCS(C)(=O)=O)cc(C)c1-c1cccc(COc2ccc(C3=CC(=O)NS3=O)cc2)c1 (configuration not stated) | 3.47%
Cc1sc2c(c1C)C(c1ccc(Cl)cc1)=N[C@H](CC(=O)NCCCCNC(=O)COc1cccc3c1C(=O)N([C@H]1CCC(=O)NC1=O)C3=O)c1nnc(C)n1-2 | 4.4%
C/C(=C\Cc1c(O)c(Cl)c(C)c(C=O)c1O)CC/C=C(\C)[C@H]1CC(=O)C(C)(C)O1 | 0% [at 25.3 µM]
Cn1ncnc1[C@H]1c2n[nH]c(=O)c3cc(F)cc(c23)N[C@@H]1c1ccc(F)cc1 | -31.9% [at 25.3 µM]
Nc1nc2c(ncn2C2OC3COP(=O)(O)OC3C2O)c(=O)[nH]1 (configuration not stated) | 19.3%
CC1(C)SCCN(S(=O)(=O)c2ccc(Oc3ccncc3)cc2)[C@H]1C(=O)NO | -14.6%
